Laboratory results as given in PubChem BioAssay AID1159580 (chemical genetic matrix, 2015).
Hit rate of the full screen: of about 5,500 compounds, about 2,000 (36%) were called active. About 18% were inconclusive and are not listed. Cut-off read from the data, not from the text of the source: active = normalized growth mostly below about 0.91 (no sharp cut-off); inconclusive = no clear call, values can overlap the other calls; inactive = mostly above about 0.92. The list shows a part of the results.

Assay: chemical genetic growth profiling, strain panel (AID 1159580);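 note: tested at 20 µM; growth read once vehicle control cultures reached saturation at 30 °C; 1 = growth at the plate median or of vehicle wells; lower values mean less growth of the strain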
Details: growth OD

Measured: normalized growth

CCN1CCCC(OC(=O)C(c2ccccc2)c2ccccc2)C1 (centres undefined)
inactive: S. cerevisiae deletion strains, locus YJR075W, strain HOC1, hits give low values 1 | S. cerevisiae deletion strains, locus YKL009W, strain mrt4, hits give low values 1.02 | S. cerevisiae deletion strains, locus YKL068W, hits give low values 0.999 | S. cerevisiae deletion strains, locus YKL085W, strain MDH1 (second series), hits give low values 1.01 | S. cerevisiae deletion strains, locus YKL085W, strain MDH1, hits give low values 1.01 | S. cerevisiae deletion strains, locus YKL160W, strain elf1, hits give low values 0.983 | S. cerevisiae deletion strains, locus YKL190W, strain CNB1, hits give low values 1.01 | S. cerevisiae deletion strains, locus YKR001C, strain vps1, hits give low values 1.02 | S. cerevisiae deletion strains, locus YKR026C, strain gcn3, hits give low values 0.996 | S. cerevisiae deletion strains, locus YKR091W, strain srl3, hits give low values 0.992 | S. cerevisiae deletion strains, locus YLL001W, strain dnm1, hits give low values 0.971 | S. cerevisiae deletion strains, locus YLL026W, hits give low values 0.992 | S. cerevisiae deletion strains, locus YLL041C, strain sdh2, hits give low values 0.987 | S. cerevisiae deletion strains, locus YLR027C, strain aat2, hits give low values 0.983 | S. cerevisiae deletion strains, locus YLR039C, strain RIC1, hits give low values 1.07 | S. cerevisiae deletion strains, locus YLR058C, strain SHM2, hits give low values 1.01 | S. cerevisiae deletion strains, locus YLR102C, strain apc9, hits give low values 1.01 | S. cerevisiae deletion strains, locus YLR113W, strain HOG1, hits give low values 0.958 | S. cerevisiae deletion strains, locus YLR221C, strain rsa3, hits give low values 0.991 | S. cerevisiae deletion strains, locus YLR258W, strain gsy2, hits give low values 0.977 | S. cerevisiae deletion strains, locus YLR262C, strain YPT6 (second series), hits give low values 1.02 | S. cerevisiae deletion strains, locus YLR262C, strain YPT6, hits give low values 1.08 | S. cerevisiae deletion strains, locus YLR268W, strain sec22, hits give low values 1.01 | S. cerevisiae deletion strains, locus YLR320W, strain mms22, hits give low values 0.982 | S. cerevisiae deletion strains, locus YLR330W, strain CHS5, hits give low values 1.02 | S. cerevisiae deletion strains, locus YLR342W, strain FKS1 (second series), hits give low values 1.01 | S. cerevisiae deletion strains, locus YLR342W, strain FKS1, hits give low values 0.985 | S. cerevisiae deletion strains, locus YLR357W, strain rsc2, hits give low values 0.933 | S. cerevisiae deletion strains, locus YLR370C, strain arc18, hits give low values 0.994 | S. cerevisiae deletion strains, locus YLR371W, strain rom2, hits give low values 1.01 | S. cerevisiae deletion strains, locus YLR384C, strain iki3, hits give low values 0.983 | S. cerevisiae deletion strains, locus YLR418C, strain cdc73, hits give low values 0.998 | S. cerevisiae deletion strains, locus YML016C, strain PPZ1, hits give low values 1 | S. cerevisiae deletion strains, locus YML032C, strain rad52, hits give low values 1.01 | S. cerevisiae deletion strains, locus YML120C, strain ndi1, hits give low values 0.961 | S. cerevisiae deletion strains, locus YML124C, strain tub3, hits give low values 1 | S. cerevisiae deletion strains, locus YMR058W, strain fet3, hits give low values 0.982 | S. cerevisiae deletion strains, locus YMR078C, strain ctf18, hits give low values 1 | S. cerevisiae deletion strains, locus YMR125W, strain sto1, hits give low values 0.977 | S. cerevisiae deletion strains, locus YMR129W, hits give low values 0.969 | S. cerevisiae deletion strains, locus YMR205C, strain PFK2, hits give low values 0.984 | S. cerevisiae deletion strains, locus YMR223W, strain ubp8, hits give low values 1.01 | S. cerevisiae deletion strains, locus YMR231W, strain pep5, hits give low values 0.998 | S. cerevisiae deletion strains, locus YMR307W, strain GAS1, hits give low values 1.09 | S. cerevisiae deletion strains, locus YNL067W, strain RPL9B, hits give low values 1.01 | S. cerevisiae deletion strains, locus YNL071W, strain lat1, hits give low values 0.973 | S. cerevisiae deletion strains, locus YNL153C, strain GIM3, hits give low values 0.992 | S. cerevisiae deletion strains, locus YNL183C, strain NPR1, hits give low values 0.943 | S. cerevisiae deletion strains, locus YNL209W, strain ssb2, hits give low values 1.01 | S. cerevisiae deletion strains, locus YNL233W, strain BNI4, hits give low values 1.01 | S. cerevisiae deletion strains, locus YNL248C, strain rpa49, hits give low values 0.989 | S. cerevisiae deletion strains, locus YNL250W, strain rad50, hits give low values 1 | S. cerevisiae deletion strains, locus YNL271C, strain bni1, hits give low values 1.01 | S. cerevisiae deletion strains, locus YNL298W, strain CLA4, hits give low values 1.01 | S. cerevisiae deletion strains, locus YNL307C, strain MCK1, hits give low values 1.01 | S. cerevisiae deletion strains, locus YNL322C, strain KRE1 (second series), hits give low values 0.992 | S. cerevisiae deletion strains, locus YNL322C, strain KRE1, hits give low values 1.01 | S. cerevisiae deletion strains, locus YNR049C, strain mso1, hits give low values 0.981 | S. cerevisiae deletion strains, locus YNR052C, strain pop2, hits give low values 1.02 | S. cerevisiae deletion strains, locus YOL006C, strain TOP1, hits give low values 0.982 | S. cerevisiae deletion strains, locus YOL012C, strain htz1 1.06 | S. cerevisiae deletion strains, locus YOL147C, strain pex11, hits give low values 1 | S. cerevisiae deletion strains, locus YOR001W, strain rrp6, hits give low values 0.973 | S. cerevisiae deletion strains, locus YOR061W, strain CKA2, hits give low values 1.01 | S. cerevisiae deletion strains, locus YOR069W, strain VPS5, hits give low values 1.01 | S. cerevisiae deletion strains, locus YOR070C, strain gyp1, hits give low values 0.998 | S. cerevisiae deletion strains, locus YOR080W, strain dia2, hits give low values 0.975 | S. cerevisiae deletion strains, locus YOR083W, strain WHI5, hits give low values 0.98 | S. cerevisiae deletion strains, locus YOR106W, strain vam3, hits give low values 0.988 | S. cerevisiae deletion strains, locus YOR136W, strain idh2, hits give low values 1 | S. cerevisiae deletion strains, locus YOR144C, strain elg1, hits give low values 0.996 | S. cerevisiae deletion strains, locus YOR184W, strain ser1, hits give low values 1.04 | S. cerevisiae deletion strains, locus YOR231W, strain MKK1, hits give low values 0.983 | S. cerevisiae deletion strains, locus YOR265W, strain rbl2, hits give low values 0.995 | S. cerevisiae deletion strains, locus YOR270C, strain vph1, hits give low values 0.987 | S. cerevisiae deletion strains, locus YOR290C, strain snf2, hits give low values 0.98 | S. cerevisiae deletion strains, locus YOR316C, strain cot1, hits give low values 1.01 | S. cerevisiae deletion strains, locus YPL051W, strain arl3, hits give low values 0.988 | S. cerevisiae deletion strains, locus YPL055C, strain LGE1, hits give low values 0.996 | S. cerevisiae deletion strains, locus YPL078C, strain atp4, hits give low values 0.974 | S. cerevisiae deletion strains, locus YPL106C, strain sse1, hits give low values 0.97 | S. cerevisiae deletion strains, locus YPL240C, strain hsp82, hits give low values 0.991 | S. cerevisiae deletion strains, locus YPL256C, strain CLN2, hits give low values 0.979 | S. cerevisiae deletion strains, locus YPR119W, strain clb2, hits give low values 1.01 | S. cerevisiae deletion strains, locus YPR141C, strain kar3, hits give low values 1 | S. cerevisiae deletion strains, locus YPR163C, strain tif3, hits give low values 1 | S. cerevisiae deletion strains, locus YPR167C, strain met16, hits give low values 1.01 | S. cerevisiae deletion strains, strain wtn01, hits give low values 1 | S. cerevisiae strains, strain wild type, hits give low values 1.01
